Bioassay records: PubChem, several laboratories
In the library only some 2.9% were active in any assay of this set; here they are far more common.
Peg3 prom inh – Peg3 promoter activity inhibition; inhibition, % at 20 µM; HeLa PEG-Prom luciferase reporter, luminescence, overnight; 360,000 compounds, 1.7% hits;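 active = inhibition of at least 50% at 20 µM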
Shn3 3UTR inh – reduces Shn3 3'UTR luciferase signal in osteoblasts. Clone20 osteoblast Shn3 3'UTR firefly luciferase, 24 h. inhibition, % at 12.5 µM. 360,000 compounds, 0.52% hits;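 active = mean inhibition of at least 75% with every replicate also reaching 75%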;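 note: 0% = median of neutral control wells and 100% = pilot-screen positive control compound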
KKLEB tox – counter-screen for CF NF-kB inhibitors: cytotoxicity; KKLEB CF airway cells viability, ATPlite luminescence, overnight; active compounds read low; cells stimulated with P. aeruginosa culture filtrate; activity change (cytotoxicity), % at 5 µM; 360,000 compounds, 0.36% hits;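 active = corrected activity change at or below -50% at 5 µM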
CF NFkB block – blocks PAF-induced NF-kB reporter in cystic fibrosis cells; KKLEB NF-kB-GFP reporter, GFP fluorescence overnight; inhibition, % at 5 µM; 360,000 compounds, 0.86% hits; AID 588850;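 active = at least 50% inhibition at 5 µM, scaled per plate between neutral and stimulator controls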;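 note: PAF is a Pseudomonas aeruginosa culture filtrate used as stimulus; plate controls were PAF-stimulated DMSO wells for no effect and unstimulated DMSO wells for full effect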
LMP1 NFkB inh – inhibitors of Epstein-Barr LMP1-induced NF-kappaB reporter | LMP1-induced NF-kappaB luciferase reporter cells, luminescence | inhibition, % at 12.5 µM | 350,000 compounds, 0.69% hits | AID 504558; in the data active = inhibition above about 41%;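 note: 0% = neutral control wells and 100% = reference inhibitor control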
TRPM1 prom inh – reduces MITF-dependent TRPM1 promoter luciferase signal; SK-MEL-5 TRPM1 promoter luciferase, 24 h; inhibition, % at 12.5 µM; 330,000 compounds, 0.83% hits; AID 488899;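 active = mean inhibition across replicates of 60% or more, whatever share of single replicates reaches that level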
CF NFkB conf – confirmation of cystic fibrosis induced NF-kB inhibitors. 1,300 compounds, 64% hits. AID 602472. inhibition, % at 5 µM. KKLEB CF airway cells, PAF-induced NF-kB-GFP fluorescence, overnight. shares compounds with CF NFkB block; in the data active = inhibition above about 40%;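 note: stimulus PAF is a Pseudomonas aeruginosa filtrate and not platelet activating factor; plate controls were DMSO wells with stimulus for no effect and unstimulated DMSO wells for full effect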
* hit, by the source's call.

`CC1(Oc2ccc(CC#N)cc2)CCN(Cc2ccc(-n3ccnc3)cc2)C1` (centres undefined) gave Peg3 prom inh 14, Shn3 3UTR inh -6, KKLEB tox 0 and CF NFkB block -23.
For Cc1cc(C)c(O)c(CN(C)Cc2cc(Cl)cc(Cl)c2O)c1 the results were Peg3 prom inh 39, Shn3 3UTR inh 20, KKLEB tox -27, CF NFkB block 60*, LMP1 NFkB inh 7, TRPM1 prom inh 24 and CF NFkB conf 75*.
For COc1cc2c(Cc3ccccc3)cncc2cc1O the results were Peg3 prom inh 10, Shn3 3UTR inh 4, KKLEB tox 3, CF NFkB block 53*, LMP1 NFkB inh -2, TRPM1 prom inh -1 and CF NFkB conf 66*.
`Cc1nnc(NC(=O)CN2CCN(Cc3ccccc3Cl)CC2)s1` gave Peg3 prom inh 13, Shn3 3UTR inh 12, KKLEB tox 4, CF NFkB block -3, LMP1 NFkB inh 6 and TRPM1 prom inh 0.
For COc1cc(/C=C2\SC(=O)N(CCNC(=O)c3sc4cc(F)ccc4c3Cl)C2=O)cc(OC)c1OC the results were Peg3 prom inh 7, Shn3 3UTR inh 15, KKLEB tox -42, CF NFkB block 55*, LMP1 NFkB inh 4, TRPM1 prom inh -6 and CF NFkB conf 67*.
Cc1ccccc1N(C(=O)c1snc(C(N)=O)c1N)C(C(=O)NCc1ccccc1)c1ccc(O)cc1 (centres undefined) was read as Peg3 prom inh 49, Shn3 3UTR inh 25, KKLEB tox 3, CF NFkB block 15, LMP1 NFkB inh -2 and TRPM1 prom inh 6.
For CCCCCCCCCCCCCCCC(O)C(N)CO (centres undefined) the results were Peg3 prom inh -11, Shn3 3UTR inh -1, KKLEB tox 0, CF NFkB block 61*, LMP1 NFkB inh -1, TRPM1 prom inh 10 and CF NFkB conf 15.
For CC(=O)Nc1ccc(-c2csc(N/N=C\c3ccncc3)n2)cc1 the results were Peg3 prom inh -22, Shn3 3UTR inh -12, KKLEB tox 4 and CF NFkB block -29.
Screening CC(C)CNC(=O)C1(C)CCCN1C(=O)c1ccc2c(c1)CCO2 (centres undefined) returned Peg3 prom inh 6, Shn3 3UTR inh -3, KKLEB tox -6 and CF NFkB block 17.
C=CCOC1=CS(=O)(=O)N(Cc2ccc(Br)cc2)c2ccc(Br)cc21 was read as Peg3 prom inh 24, Shn3 3UTR inh 13, KKLEB tox -33, CF NFkB block 29, LMP1 NFkB inh -6 and TRPM1 prom inh 11.
O=C(O)c1ccc(N/N=C/c2cc3c(cc2[N+](=O)[O-])OCO3)cc1 was read as Peg3 prom inh 13, Shn3 3UTR inh -24, KKLEB tox 6, CF NFkB block 6, LMP1 NFkB inh 8 and TRPM1 prom inh 23.
Screening Cc1ccc(Cn2c(O)c(N=NC(=S)Nc3ccccc3F)c3cc(S(=O)(=O)N4CCOCC4)ccc32)cc1 returned Peg3 prom inh 0, Shn3 3UTR inh 51, KKLEB tox 16, CF NFkB block -49, LMP1 NFkB inh 36 and TRPM1 prom inh 9.
`O=C1C(=O)N(CCS(=O)(=O)c2ccccc2)c2ccc(F)cc21` gave Peg3 prom inh 5, Shn3 3UTR inh -3, KKLEB tox -17, CF NFkB block 66*, LMP1 NFkB inh -5, TRPM1 prom inh 55 and CF NFkB conf 22.
O=C1CCC(N2C(=O)c3ccccc3C2=O)C(=O)N1 (centres undefined) was read as Peg3 prom inh 4, Shn3 3UTR inh 5, KKLEB tox 18, CF NFkB block 76*, LMP1 NFkB inh 3, TRPM1 prom inh -4 and CF NFkB conf 12.
For O=C(/C=C/c1ccc(Br)cc1)c1ccc(NC2=NCCCS2)cc1 the results were Peg3 prom inh 108*, Shn3 3UTR inh 71, KKLEB tox -11, CF NFkB block 56*, LMP1 NFkB inh 23, TRPM1 prom inh 55 and CF NFkB conf -13.
`Cc1nnc(Sc2nc3ccccc3o2)c2ccccc12` gave Peg3 prom inh -102, Shn3 3UTR inh -76, KKLEB tox -35, CF NFkB block 55*, LMP1 NFkB inh 5, TRPM1 prom inh -22 and CF NFkB conf 52*.
`Cc1ccc2nc(-c3ccncc3)c(Nc3ccccc3)n2c1` gave Peg3 prom inh -2, Shn3 3UTR inh 12, KKLEB tox -6, CF NFkB block 15, LMP1 NFkB inh -31 and TRPM1 prom inh 2.
`COc1ccc(-c2cc(C(F)(F)F)nc(S(=O)(=O)CCC(=O)N3CCOCC3)n2)cc1` gave Peg3 prom inh 103*, Shn3 3UTR inh 5, KKLEB tox -36, CF NFkB block 79*, LMP1 NFkB inh -5, TRPM1 prom inh 19 and CF NFkB conf 47*.
`COCCNC(=O)C1(C)CCCN(Cc2ccc(Cl)nc2)C1` (centres undefined) gave Peg3 prom inh 3, Shn3 3UTR inh 0, KKLEB tox -10 and CF NFkB block 16.
For Cc1nn(-c2nccs2)c2c1C(=O)CC(C)(C)C2Br (centres undefined) the results were Peg3 prom inh 50, Shn3 3UTR inh -19, KKLEB tox 2, CF NFkB block 51*, LMP1 NFkB inh -46, TRPM1 prom inh 16 and CF NFkB conf 61*.
Screening O=C(Nc1ccc(F)cc1)Nc1ccc(N2CCCC2)c(S(=O)(=O)Nc2ccccc2Cl)c1 returned Peg3 prom inh 42, Shn3 3UTR inh 78, KKLEB tox -16, CF NFkB block 60*, LMP1 NFkB inh 14, TRPM1 prom inh 75* and CF NFkB conf 71*.
`Cc1ccc(S(=O)(=O)NC(=O)C2(C)CCN2C(=O)Cc2cccs2)nc1` (centres undefined) gave Peg3 prom inh 9, Shn3 3UTR inh -7, KKLEB tox -5 and CF NFkB block -14.
For CCN(C(=O)COC(=O)c1ccc([N+](=O)[O-])o1)c1cccc2ccccc12 the results were Peg3 prom inh 35, Shn3 3UTR inh 3, KKLEB tox -16, CF NFkB block 66*, LMP1 NFkB inh -7, TRPM1 prom inh 44 and CF NFkB conf 18.
For COc1ccc([C@H]2C[C@H](O)[C@@H](n3cc(COC(=O)c4ccccc4)nn3)CN2C(=O)C2CCCCC2)cc1 the results were Peg3 prom inh 8, Shn3 3UTR inh 13, KKLEB tox 8, CF NFkB block -2 and LMP1 NFkB inh 10.
Oc1ccc(/C=N/Nc2nc(-c3cccnc3)nc3ccccc23)c(O)c1 was read as Peg3 prom inh -15, Shn3 3UTR inh -13, KKLEB tox 4, CF NFkB block 3, LMP1 NFkB inh 9 and TRPM1 prom inh -15.
